Only a selection was taken, and hits are over-represented in it overall.
IDE exosite inh: displaces the probe from the exo-site of human IDE; purified IDE, FL-6b probe fluorescence polarization; hits give low values; actives 6.3% (n = 17,000); P14735; z-score at 20 µM;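 active means z-score of -3 or lower, meaning strong loss of probe binding signal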;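 further: His-tagged human IDE residues 42-1019 made in E. coli with 30 nM FL-6b probe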
Starred values were filed as active, the others as inactive; ! = a repeat was not active.

SMILES | IDE exosite inh
O=C(Cc1ccccn1)N1CC(=O)N2[C@H](CO)[C@H](c3ccc(-c4ccccc4)cc3)[C@@H]2C1 | -3.7*
CC(=O)N1CCCCN2[C@H](C1)[C@@H](c1ccc(-c3ccc(C)cc3)cc1)[C@@H]2CO | -0.53
O=S(=O)(c1cccs1)N1CCCCN2[C@H](C1)[C@H](c1ccc(C3=CCCC3)cc1)[C@@H]2CO | 0.98
CN1C(=O)c2cc(NC(=O)Nc3ccccc3Cl)ccc2OC[C@@H]2O[C@H](CC(=O)NCCCN3CCOCC3)CC[C@H]21 | -1.5
OC[C@@H]1[C@@H](c2ccc(Br)cc2)[C@H]2CN(Cc3cncnc3)CCCCN12 | 0.52
CCS(=O)(=O)N1CCCCN2[C@@H](CO)[C@H](c3ccc(C#Cc4ccccc4OC)cc3)[C@@H]2C1 | -5.9*
CCCNC(=O)N1[C@H](C#N)[C@@H](c2ccccc2C2=CCCC2)[C@@H]1CO | 2.1
CCCNC(=O)N1CC(=O)N2[C@H](C1)[C@@H](c1ccc(-c3cccc(C)c3)cc1)[C@@H]2CO | -15*
COc1cccc(NC(=O)N2C[C@H](O)COC[C@@H]3O[C@@H](CC(=O)N(C)C)CC[C@H]32)c1 | -0.31
Cc1noc(C)c1NC(=O)N1C[C@@H](O)COC[C@H]2O[C@@H](CC(=O)N[C@@H]3CCN(Cc4ccccc4)C3)CC[C@@H]21 | 0.006
Cc1ccc(-c2ccc([C@@H]3[C@@H](CO)N4C(=O)CN(C(=O)c5ccccc5)C[C@H]34)cc2)cc1 | 0.83
C[C@@H]1CN([C@H](C)CO)C(=O)c2cc(C#Cc3ccccc3)cnc2O[C@H]1CN(C)C(=O)c1ccccc1 | -2.2
COCC(=O)Nc1ccc2c(c1)[C@H]1C[C@@H](CC(=O)N[C@@H](C)c3ccccc3)O[C@@H](CO)[C@H]1O2 | -2
COc1cccc(-c2ccc([C@H]3[C@H](CO)N4CCCCN(Cc5cncnc5)C[C@@H]34)cc2)c1 | -3*
O=C(c1ccc(F)cc1)N1CC(=O)N2[C@H](CO)[C@H](c3ccc(-c4ccccc4F)cc3)[C@H]2C1 | 3
C[C@@H]1CN([C@@H](C)CO)C(=O)c2cc(NC(=O)C3CC3)ccc2O[C@@H]1CN(C)S(=O)(=O)c1ccccc1 | 0.11
O=C(CC1CC1)N1CC(=O)N2[C@H](CO)[C@@H](c3ccc(-c4cccnc4)cc3)[C@@H]2C1 | -1.3
O=C(CC1CC1)N1CC(=O)N2[C@H](C1)[C@H](c1ccc(C#Cc3cccc(F)c3)cc1)[C@@H]2CO | -1.1
Cc1noc(C)c1NC(=O)N1C[C@H](O)COC[C@H]2O[C@H](CC(=O)N[C@@H]3CCN(Cc4ccccc4)C3)CC[C@@H]21 | -0.15
COc1ccc(-c2ccc([C@@H]3[C@@H](CO)N(C(=O)c4cccc(F)c4)[C@H]3C#N)cc2)cc1 | 11
CCS(=O)(=O)N1CCCCN2[C@H](CO)[C@H](c3ccc(-c4ccccc4C)cc3)[C@H]2C1 | -8.3*
CCC(=O)N1[C@@H]2c3cccc(=O)n3C[C@H]1[C@H](CO)[C@H]2C(=O)NC1Cc2ccccc2C1 | -0.28
Cc1ccccc1-c1ccc(C2[C@@H]3CN(Cc4cocn4)C[C@H]2N3)cc1 (stereo partly drawn) | -3*!
O=C(C1CCOCC1)N1CC(=O)N2[C@H](CO)[C@H](c3ccc(Br)cc3)[C@@H]2C1 | -0.28
Cc1ccccc1-c1ccc(C2[C@H]3CNC[C@@H]2N3C(=O)Nc2ccc(Cl)cc2)cc1 (stereo partly drawn) | -3.6*!
SMILES | IDE exosite inh
CCS(=O)(=O)N1CC(=O)N2[C@H](C1)[C@H](c1ccc(C#Cc3cccc(F)c3)cc1)[C@@H]2CO | -5.4*
O=C(c1cccnc1)N1CC(=O)N2[C@@H](CO)[C@H](c3ccc(/C=C/c4ccccc4)cc3)[C@@H]2C1 | -15*
CN(C)C(=O)c1cccc(-c2ccc([C@H]3[C@@H](CO)N4C(=O)CN(C(=O)C5CCC5)C[C@@H]34)cc2)c1 | 1.5
O=C(C[C@H]1C[C@@H]2c3cc(NC(=O)NC4CCCC4)ccc3O[C@@H]2[C@@H](CO)O1)NCc1ccccc1F | -0.72
N#C[C@H]1[C@H](c2ccccc2C2=CCCCC2)[C@@H](CO)N1C(=O)c1cccc(F)c1 | 1.5
CCCC(=O)N1CCC2(CC1)CN[C@@H](CO)c1[nH]c3cc(OC)ccc3c12 | 0.32
COc1ccc(C#Cc2ccc([C@@H]3[C@H]4CN(S(=O)(=O)c5ccccc5)CCCCN4[C@H]3CO)cc2)cc1 | -0.32
C[C@H]1CN([C@@H](C)CO)C(=O)c2ccccc2-c2ccccc2CO[C@@H]1CN(C)Cc1cccnc1 | 0.82
COc1cc(CN2C[C@@H]3N[C@H](C2)C3c2ccc(-c3ccc(C#N)cc3)cc2)cc(OC)c1 (stereo partly drawn) | -0.74
CCCC#Cc1ccc([C@H]2[C@H]3CN(C(=O)c4ccccc4)CC(=O)N3[C@H]2CO)cc1 | 1.4
O=C(c1ccncc1)N1CC2(C1)[C@H](c1ccccc1)[C@H](CO)N2CC1CC1 | -1
O=C(Nc1cc(F)ccc1F)N1CC(=O)N2[C@H](CO)[C@@H](c3ccc(-c4ccc(F)cc4)cc3)[C@@H]2C1 | 0.1
CS(=O)(=O)N1CC(=O)N2[C@H](CO)[C@@H](c3ccc(C#CCc4ccccc4)cc3)[C@@H]2C1 | 0.32

Compound activity: PubChem BioAssay, Broad Institute
